In PubChem BioAssay (EPA / NIEHS) one finds AC50 and outcome data, which are given here for 40 compounds.

Structures are written as SMILES. Where “and” joins values, the source holds several entries; their conditions need not be identical. Equal entries are not always repeated. Records with an inconclusive call do not appear. Calls of active or inactive are those of the source. Rule for the calls: active = hit-call score of the fitted dose curve at least 0.9, where 1 is the maximum; inconclusive = response in the unintended direction; inactive = score below 0.9.

Sequence of Nuclear receptor subfamily 1 group I member 2 (Homo sapiens) (O75469 whole entry, looked up): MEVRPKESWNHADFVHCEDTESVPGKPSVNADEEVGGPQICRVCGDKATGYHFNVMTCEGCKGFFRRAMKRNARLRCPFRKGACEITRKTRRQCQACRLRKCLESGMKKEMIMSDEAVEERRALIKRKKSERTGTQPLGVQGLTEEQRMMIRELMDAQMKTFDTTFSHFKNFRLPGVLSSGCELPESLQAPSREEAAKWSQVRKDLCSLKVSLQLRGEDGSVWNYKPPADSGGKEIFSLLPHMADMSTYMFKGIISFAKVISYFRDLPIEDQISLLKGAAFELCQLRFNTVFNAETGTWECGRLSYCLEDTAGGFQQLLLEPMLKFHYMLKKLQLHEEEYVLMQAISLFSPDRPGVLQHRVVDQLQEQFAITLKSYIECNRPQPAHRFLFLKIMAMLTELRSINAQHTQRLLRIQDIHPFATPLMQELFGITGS

The target of the test is Nuclear receptor subfamily 1 group I member 2 (Homo sapiens) (UniProt O75469). Description: ATG_PXR_TRANS: Attagene TRANS-FACTORIAL HepG2 Assay for human Pregnane X Receptor (PXR) (AID 2283008). The procedure:
ATG_TRANS is a cell-based, multiplexed-readout assay that uses HepG2, a human liver cell line, with measurements taken at 24 hours after chemical dosing in a 24-well plate.ATG_PXR_TRANS is one of 30 assay component(s) measured or calculated from the ATG_TRANS assay. It is designed to make measurements of mRNA induction, a form of inducible reporter, as detected with fluorescence intensity signals by Reverse transcription polymerase chain reaction (RT-PCR) and Capillary electrophoresis technology.Data from the assay component ATG_PXR_TRANS was analyzed into 1 assay endpoint. This assay endpoint, ATG_PXR_TRANS, was analyzed in the positive analysis fitting direction relative to DMSO as the negative control and baseline of activity. Using a type of inducible reporter, measures of mRNA for gain-of-signal activity can be used to understand the reporter gene at the transcription factor-level as they relate to the gene NR1I2. Furthermore, this assay endpoint can be referred to as a primary readout, because this assay has produced multiple assay endpoints where this one serves a reporter gene function. To generalize the intended target to other relatable targets, this assay endpoint is annotated to the nuclear receptor intended target family, where the subfamily is non-steroidal.
Human liver HepG2 cells are transiently transfected with multiple reporter transcription units (MRTUs) in 6-well plates using FuGene 6 reagent (Roche; 3 ml FuGene/1 mg DNA). The MRTU constructs are regulated by a cis-regulating element (promoter). […] A major difference between the CIS and TRANS system is that in CIS activities of endogenous TFs are measured, whereas the TRANS assay evaluates changes in activities of exogenous, chimeric NR-Gal4 proteins. […] At the end of 24 hour incubation, total RNA was isolated using TriZol reagent (Invitrogen). The isolated RNA is then reverse-transcribed using oligo(dT) primer and Mo-MLV reverse transcriptase (Invitrogen) with DNAse I (Ambion) treatment for 30 min. The one-tenth of the produced cDNA was amplified by PCR using Taq DNA polymerase (Invitrogen) and two reporter sequence-specific primers. The PCR products were fluorescently labeled by primer extension with 6-arboxyfluorescein (6-FAM) 5'-labeled reporter sequence-specific primer (2 min at 95 C, 20 s at 68 C and 10 min at 72 C) and these products were digested with 5U of HpaI (New England Biolabs) for 2h at 37 C. The fragments were purified using Qiaquick PCR columns (Qiagen), analyzed on an ABI 3130xL genetic analyzer (Applied Biosystems) with peak positions identified by using a set of X-rhodamine (ROX)-labeled MapMarker1000 molecular weight standards (BioVentures). The raw capillary electrophoresis data was processed using Attagraph software (Attagene).
Broadly, the AC50 is the concentration giving half of the maximal activity seen. As to `CC1(C)[C@H](C(=O)O[C@H](C#N)c2cccc(Oc3ccccc3)c2)[C@@H]1/C=C(\Cl)C(F)(F)F`, the AC50 was 152 nM (active) and 288 nM (active).

Turning to `CCOP(=S)(OCC)O/N=C(\C#N)c1ccccc1`, the concentration at half-maximal activity (AC50) was 1.54 µM (active).

For `N#Cc1ccccc1N`, the result was inactive.

For `O=C(O)C1(c2ccc3c(c2)OC[C@H](Cc2ccc(-c4ccccc4)cc2)[C@H]3O)CCCC1`, the compound was classed as inactive.

Take `Oc1cccc(-c2ccccc2)c1`: the AC50 was 26.1 µM (active).

Turning to `Oc1cc(Cl)c(Cl)cc1Cl`, the call was inactive.

As to `O=C1C=CC(=O)c2ccccc21`, the outcome was inactive.

`Cc1c([N+](=O)[O-])c(C)c([N+](=O)[O-])c(C(C)(C)C)c1[N+](=O)[O-]`: the AC50 was 2.05 µM (active).

For `OC(Cc1ccccc1Cl)(Cn1[nH]cnc1=S)C1(Cl)CC1` (stereo not given), the AC50 is 17.7 µM (active).

Consider `CN(CCCC(O)c1cccnc1)N=O` (stereo not given), for which the outcome was inactive.

For the compound `O=S1(=O)OC(c2cc(Br)c(O)c(Br)c2)(c2cc(Br)c(O)c(Br)c2)c2ccccc21`, the compound was classed as inactive.

Consider `N#Cc1ccccc1Cl`, for which the outcome was inactive.

On to `CN(N=O)c1ccc([N+](=O)[O-])cc1`, for which the AC50 was 19.8 µM (active).

As for `CCOC(=O)CCN(SN(C)C(=O)Oc1cccc2c1OC(C)(C)C2)C(C)C`, the AC50 was 14.5 µM (active).

In the case of `CC(=O)CN(CC(C)=O)N=O`, the outcome was inactive.

On to `C=CCc1ccccc1O`, for which the result was inactive.

Take `Nc1cccnc1`: the call was inactive.

In the case of `NC(=O)c1ccc(N)nc1`, the call was inactive.

As to `CC(c1ccccc1)(c1ccc(O)cc1)c1ccc(O)cc1`, the half-maximal activity concentration (AC50) was 2.54 µM (active).

Take `OC[C@@H](O)[C@H]1O[C@@H]2O[C@H](C(Cl)(Cl)Cl)O[C@@H]2[C@H]1O`: the call was inactive.

As to `CC(C)(C1CCC(O)CC1)C1CCC(O)CC1` (stereo not given), the outcome was inactive.

For the compound `C#CCOC(=O)/C=C(C)/C=C/CC(C)CCCC(C)C` (stereo not given), the AC50 was 27.4 µM (active).

Take `c1ccc2sc(SNC3CCCCC3)nc2c1`: the AC50 is 20.2 µM (active).

As to `Cc1cccc(N=Nc2ccc(N(C)C)cc2)c1`, the outcome was inactive.

Regarding `O=C(O)COc1cc(Cl)c(Cl)cc1Cl`, the call was inactive.

On to `Cc1cc(C(F)(C(F)(F)F)C(F)(F)F)ccc1NC(=O)c1cccc(I)c1C(=O)NC(C)(C)CS(C)(=O)=O`, for which the AC50 was 1.13 µM (active).

In the case of `Brc1c(Br)c(Br)c(Oc2c(Br)c(Br)c(Br)c(Br)c2Br)c(Br)c1Br`, the outcome was inactive.

On to `O=S(=O)(Oc1ccc(Cl)cc1)c1ccc(Cl)cc1`, for which the AC50 was 4.68 µM (active).

For `c1ccc2c(c1)Oc1ccccc1O2`, the result was inactive.

`CCCCCCCCCCCCc1cccc(S(=O)(=O)O)c1`: the call was inactive.

`c1ccc(-c2cccc(-c3ccccc3)c2)cc1`: the half-maximal activity concentration (AC50) is 11.5 µM (active).

With `Cc1cc(-c2cc(C)c(N)c(C)c2)cc(C)c1N`, the AC50 was 27 µM (active).

For `O=C(Cl)OCCOCCOC(=O)Cl`, the call was inactive.

For the compound `CCOC(=O)CC(=O)CCl`, the call was inactive.

Consider `COCC(=O)N(c1c(C)cccc1C)[C@H](C)C(=O)OC`, for which the half-maximal activity concentration (AC50) was 20.2 µM (active).

On to `C=C(C)C(=O)OCCCCOC(=O)C(=C)C`, for which the compound was classed as inactive.

As to `O=C(CCl)NCO`, the compound was called inactive.

With `O=[N+]([O-])c1cc([As](=O)(O)O)ccc1O`, the compound was called inactive.

On to `Clc1ccc(C(Cl)(Cl)Cl)cn1`, for which the compound was classed as inactive.

As to `COC(=O)Nc1cccc(OC(=O)Nc2cccc(C)c2)c1`, the compound was classed as inactive.
